Only some compounds are listed: those with a hit (about 19% of all), similar ones and a draw of the others.
IL1B secr inh: qHTS for Inhibitors of Inflammasome Signaling: IL-1-beta AlphaLISA Primary Screen; THP-1 LPS/ATP IL-1B secretion, AlphaLISA, 16 h; hits give low values; activity change, % at 57.5 µM; actives 4.7% (n = 360,000); AID 743279, 2014; in the data active means activity change below about -50%; inconclusive means mostly about -30% to -49%; further: on the % scale 0 is the no-effect control and ±100 the full control effect
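THP-1 cells pretreated 1 hr with compounds (up to 57.5 uM final), then stimulated with LPS (250 ng/mL final) plus ATP (1.25 mM final); secreted IL-1B measured by AlphaLISA after 16 hr, decreased signal indicating inhibition.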
TDP1 inh: qHTS Assay for Inhibitors of Tyrosyl-DNA Phosphodiesterase (TDP1); Tyrosyl-DNA phosphodiesterase 1 (Homo sapiens), Q9NUW8; recombinant TDP1, AlphaScreen DNA substrate cleavage; Potency, µM (highest dose often 130 µM), for the others: top-dose activity change, negative = inhibition, usual class: inhibitors; actives 0.28% (n = 350,000); AID 485290, 2010; further: potency means the concentration at half of the fitted maximal effect; on the % scale 0 is the no-effect control and ±100 the full control effect; nearly all actives have a fitted effect of over 40% in size
Target sequence (Q9NUW8 whole entry, looked up): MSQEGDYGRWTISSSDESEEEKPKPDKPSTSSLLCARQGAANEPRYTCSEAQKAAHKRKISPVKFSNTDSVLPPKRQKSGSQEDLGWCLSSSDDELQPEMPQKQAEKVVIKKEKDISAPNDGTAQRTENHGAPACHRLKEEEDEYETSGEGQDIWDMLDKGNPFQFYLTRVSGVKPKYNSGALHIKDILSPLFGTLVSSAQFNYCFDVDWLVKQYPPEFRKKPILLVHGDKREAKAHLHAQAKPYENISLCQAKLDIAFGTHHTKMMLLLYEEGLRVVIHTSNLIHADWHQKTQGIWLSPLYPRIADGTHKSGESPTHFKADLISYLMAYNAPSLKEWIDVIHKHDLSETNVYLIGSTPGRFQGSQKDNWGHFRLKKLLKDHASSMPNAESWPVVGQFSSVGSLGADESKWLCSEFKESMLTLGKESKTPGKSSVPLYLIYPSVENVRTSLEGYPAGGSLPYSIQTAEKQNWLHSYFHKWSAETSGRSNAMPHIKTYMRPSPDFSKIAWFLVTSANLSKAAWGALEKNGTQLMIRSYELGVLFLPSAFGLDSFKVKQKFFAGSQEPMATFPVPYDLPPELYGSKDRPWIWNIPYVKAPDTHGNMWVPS
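Signal: AlphaScreen proximity between streptavidin donor and anti-FITC acceptor beads on intact substrate. Reaction: Tdp1 1 nM, substrate 15 nM final, 5 min RT after 15 min compound preincubation.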
TGFb SMAD3 inh: qHTS for Inhibitors of TGF-b; AID 588855, 2011; actives 1.2% (n = 410,000); HepG2 CAGA-GFP TGF-b/SMAD3 reporter, GFP fluorescence, 18 h; TGF-beta stimulated, 500 pg/mL final; Potency, µM (doses to about 46.1 µM), for inactives: at the highest dose activity, negative = inhibition, usual class: inhibitors; further: potency means the concentration at half of the fitted maximal effect; on the % scale 0 is the no-effect control and ±100 the full control effect; nearly all actives have a fitted effect of over 65% in size
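HEPG2 CAGA-GFP reporter cells (1000/well, DMEM with 1% FBS) received compounds, then recombinant TGF-beta at 500 pg/mL final for 18 hours at 37 degrees C. Per-cell GFP summed per well was normalised to unstimulated and stimulated DMSO controls before curve fitting.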
HepG2 viability: qHTS for Inhibitors of TGF-b: Cytotox Counterscreen; HepG2 CAGA-GFP viability, ATP luminescence, 18 h; Potency, µM (highest dose often 46.1 µM), inactives show at the highest dose activity change, negative = cytotoxicity, actives largely listed as cytotoxic; actives 0.76% (n = 410,000); AID 588856, 2011; further: potency means the concentration at half of the fitted maximal effect
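CellTiter-Glo luminescence gave cytotoxicity after 18 hours at 37 degrees C. The cells were HepG2 CAGA-GFP in 1% FBS DMEM, stimulated with 500 pg/mL TGF-beta after compound addition. %Activity was normalised to no-cell wells (complete cell-killing) and DMSO (no toxicity), and curves were fitted and classified.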
TDP1 cell CPT: qHTS for Inhibitors of human tyrosyl-DNA phosphodiesterase 1 (TDP1): qHTS in cells in presence of CPT; Potency, µM (doses to about 46.2 µM), for the others: top-dose activity change, negative = growth inhibition, usual class: inhibitors; chicken DT40 Tdp1-/-;hTDP1 cells + 20 nM CPT, ATP luminescence, 48 h; AID 686979, 2013; actives 12% (n = 420,000); further: potency means the concentration at half of the fitted maximal effect; on the % scale 0 is the no-effect control and ±100 the full control effect; nearly all actives have a fitted effect of over 55% in size
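Chicken DT40 Tdp1-/- cells stably complemented with human TDP1 were seeded at 400 cells/well in medium containing 20 nM camptothecin, exposed to pin-transferred compounds, and grown at 37 °C for at least 48 hr. Viability was read as ATP luminescence.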
DT40 TDP1 no CPT: qHTS for Inhibitors of human tyrosyl-DNA phosphodiesterase 1 (TDP1): qHTS in cells in absence of CPT | DT40 Tdp1-/- hTDP1 cells, no CPT, ATP luminescence, 48 h | Potency, µM (top dose mostly 46.2 µM), for inactives: top-dose activity change, negative = growth inhibition, most hits filed as inhibitors | actives 15% (n = 420,000) | AID 686978, 2013; further: potency means the concentration at half of the fitted maximal effect; on the % scale 0 is the no-effect control and ±100 the full control effect; nearly all actives have a fitted effect of over 55% in size
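Growth kinetics read by CellTiter-Glo luminescence after ≥48 hr at 37 °C. Cells: DT40 Tdp1-/- stably carrying human TDP1, 400 per well, compound exposure in the absence of CPT (DMSO vehicle).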
Active calls of the source: *; [ ] = another dose, or the depositor's remark. Unless noted, the call rests on the fitted dose curve; in most records, active means well fitted curve in the direction sought with a large enough effect; inconclusive means small, poorly fitted or top-dose-only effect, or another doubt; inactive means no such curve, though single readings can be large; an effect the other way counts as inactive or inconclusive.

`CN1C(=O)Cc2cc(S(=O)(=O)CCC(=O)N3CCN(c4ccc(Cl)cc4)CC3)ccc21` gave TDP1 inh 2.6%, TGFb SMAD3 inh inconclusive, HepG2 viability -20.7%, TDP1 cell CPT 20.6µM* and DT40 TDP1 no CPT 14.6µM*.
`O=C(N/N=C/c1ccc([N+](=O)[O-])o1)c1ccc(O)cc1` gave IL1B secr inh 63.4, TDP1 inh -2.4%, TGFb SMAD3 inh inconclusive, HepG2 viability -94.9%, TDP1 cell CPT 2.86µM* and DT40 TDP1 no CPT 2.86µM*.
Screening COc1ccc(-c2oc3cccnc3c2C#CC2(O)CCCCC2)cc1 returned IL1B secr inh -55.7*, TGFb SMAD3 inh inconclusive, HepG2 viability 22.6%, TDP1 cell CPT inconclusive and DT40 TDP1 no CPT 23.1µM*.
For N#Cc1c(NC(=O)c2cc3nc(-c4ccc(Br)cc4)cc(C(F)(F)F)n3n2)sc2c1CCCC2 the results were TDP1 inh 2.5%, TGFb SMAD3 inh 6.7%, HepG2 viability 17.2%, TDP1 cell CPT 3.6% and DT40 TDP1 no CPT -6.5%.
CN1CCN(c2ncc3nc(-c4cccc(C#N)c4)c(=O)n(C[C@H]4CCCO4)c3n2)CC1 was read as TDP1 cell CPT inconclusive and DT40 TDP1 no CPT -11.3%.
COc1ccc(Cn2c(=O)c3oc4ccccc4c3n(Cc3cccc(C(F)(F)F)c3)c2=O)cc1 was read as TDP1 inh -2.6%, TGFb SMAD3 inh 2.9%, HepG2 viability 3.7%, TDP1 cell CPT inconclusive and DT40 TDP1 no CPT inconclusive.
CN(C(=O)c1ccc(NC(=O)C2CCN(C(=O)OC(C)(C)C)CC2)cc1)C1CCC1 was read as IL1B secr inh -1.9, TDP1 inh 2.4%, TGFb SMAD3 inh -7.2%, HepG2 viability -24.1%, TDP1 cell CPT 18.4µM* and DT40 TDP1 no CPT 18.4µM*.
CN1C(=S)N(c2ccccc2)C(=O)/C1=C/c1ccco1 was read as IL1B secr inh 2.1, TDP1 inh 5.9%, TGFb SMAD3 inh 0.0%, HepG2 viability 3.4%, TDP1 cell CPT inconclusive and DT40 TDP1 no CPT inconclusive.
Cn1cncc1C#Cc1ccc(N2C(c3ccsc3)=Cc3ccc(F)cc3C2c2c[nH]c3ccccc23)cc1 (centres undefined) was read as IL1B secr inh 3.8, TDP1 cell CPT inconclusive and DT40 TDP1 no CPT inconclusive.
O=C(C1CCOC1)N1CCOc2ccc(CN3CCC(Oc4cccnc4)CC3)cc2C1 (centres undefined) was read as TDP1 cell CPT -13.2%[9.04 µM] and DT40 TDP1 no CPT -10.5%.
For CCOC(=O)Cn1nc(/C=C/c2ccc(C(C)C)cc2)ccc1=O the results were IL1B secr inh -28.5, TDP1 inh -2.0%, TGFb SMAD3 inh inconclusive, HepG2 viability -45.2%, TDP1 cell CPT 14.6µM* and DT40 TDP1 no CPT inconclusive.
Cc1cc(OCCOc2cccc3cccnc23)cc(C)c1Cl was read as IL1B secr inh -12.5, TDP1 inh 7.8%, TGFb SMAD3 inh 8.6%, HepG2 viability -26.5%, TDP1 cell CPT 14.6µM* and DT40 TDP1 no CPT 18.4µM*.
COc1ccccc1CN1CC(C(=O)NCc2cc(C(C)C)no2)CCC1=O (centres undefined) was read as IL1B secr inh 0.1, TDP1 inh 2.1%, TGFb SMAD3 inh -3.5%, HepG2 viability -3.8%, TDP1 cell CPT -17.7% and DT40 TDP1 no CPT 29.7%.
`COc1cc(OC)c(NC(=O)Nc2ccc3c(c2)N(C)C(=O)c2ccccc2S3)cc1Cl` gave TDP1 inh 5.7%, TGFb SMAD3 inh inconclusive, HepG2 viability 2.0%, TDP1 cell CPT 5.8µM* and DT40 TDP1 no CPT 5.8µM*.

Assay outcomes deposited in PubChem BioAssay by National Center for Advancing Translational Sciences (NCATS).
